Test results as given in PubChem BioAssay (Tox21).
Unmarked numbers belong to inactive results. A call without a number means that no potency is given here. Active and inactive are the calls of the source. Calls come from the whole dose curve.

These compounds were tested against Acetylcholinesterase (Homo sapiens) (UniProt P22303) (assay: Acetylcholinesterase (AChE) small molecule antagonists: enzyme-based qHTS assay with human liver microsomes (AID 1347399; note: nearly all actives have a fitted effect of over 60% in size)). Conditions: Potency: qHTS inhibition; outcome: qHTS inhibition; series mostly up to 115 µM.
Acetylcholinesterase (Homo sapiens), sequence (P22303 whole entry, looked up): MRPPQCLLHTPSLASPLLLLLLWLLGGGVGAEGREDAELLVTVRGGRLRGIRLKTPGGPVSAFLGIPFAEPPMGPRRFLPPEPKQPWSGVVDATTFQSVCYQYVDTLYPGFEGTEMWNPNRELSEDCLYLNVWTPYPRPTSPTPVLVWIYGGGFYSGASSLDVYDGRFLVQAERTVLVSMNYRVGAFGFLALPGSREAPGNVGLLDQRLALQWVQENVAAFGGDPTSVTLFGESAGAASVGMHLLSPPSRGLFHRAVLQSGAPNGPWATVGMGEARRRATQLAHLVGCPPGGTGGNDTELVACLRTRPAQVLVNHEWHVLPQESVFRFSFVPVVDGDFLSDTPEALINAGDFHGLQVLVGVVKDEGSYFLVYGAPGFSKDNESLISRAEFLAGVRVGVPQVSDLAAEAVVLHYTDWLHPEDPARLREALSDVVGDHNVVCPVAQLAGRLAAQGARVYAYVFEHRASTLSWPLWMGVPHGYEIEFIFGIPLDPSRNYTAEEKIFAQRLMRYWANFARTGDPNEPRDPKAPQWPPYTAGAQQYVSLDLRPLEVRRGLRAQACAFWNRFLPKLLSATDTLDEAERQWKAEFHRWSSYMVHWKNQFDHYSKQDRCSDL
In short: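 Recombinant human AChE (50 mU/mL in the enzyme mix) and human liver microsomes (0.25 mg/mL final) were preincubated with compound and NADPH (0.25 mg/mL final) for 30 min at 37 C. Acetylthiocholine/DTNB was then added; thiocholine was read colorimetrically after 10 min at room temperature.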
N[C@@H](Cc1c[nH]c2ccc(O)cc12)C(=O)O was tested, and the Potency was “inactive”. In the case of Nc1ccc(Oc2ccc(Cl)cc2)cc1, the Potency is reported as “inactive”. In the case of CC(=O)Oc1ccc([N+](=O)[O-])cc1CCl, the Potency is reported as “inactive”. With C/C=C(\C)C(C)=O the Potency was “inactive”. In the case of CCOCCn1c(C2CCN(CCc3ccc(C(C)(C)C(=O)O)cc3)CC2)nc2ccccc21, the Potency is reported as “inactive”. For CC(=O)OC[C@H]1O[C@@](COC(C)=O)(O[C@H]2O[C@H](COC(C)=O)[C@@H](OC(C)=O)[C@H](OC(C)=O)[C@H]2OC(C)=O)[C@@H](OC(C)=O)[C@@H]1OC(C)=O, the Potency was “inactive”. In the case of O=S(=O)(O)CO, the Potency is reported as “inactive”. CCCCCCCCC was tested, and the Potency was “inactive”. CN(C)CCOCCN(C)C was tested, and the Potency was “inactive”. With CC/C=C\CC/C=C/C(OCC)OCC the Potency was “inactive”. Nc1ccc2cc3ccccc3cc2c1 was tested, and the Potency was “inactive”. With Cc1ccccc1S(=O)(=O)O the Potency was “inactive”. For CC(C)OC(=O)COc1ccc(Cl)cc1Cl, the Potency was “inactive”. In the case of c1ccc(CCCc2ccncc2)cc1, the Potency is reported as “inactive”. OCCOc1cccc(OCCO)c1 was tested, and the Potency was “inactive”. Cc1cc(O)c2c(c1)C(=O)c1cc(O)cc(O)c1C2=O was tested, and the Potency was “inactive”. For Fc1ccc([C@@H]2CCNC[C@H]2COc2ccc3c(c2)OCO3)cc1, the Potency was “inactive”. With O=C=Nc1cccc(C(F)(F)F)c1 the Potency was “inactive”. In the case of CC1Cc2ccccc2N1NC(=O)c1ccc(Cl)c(S(N)(=O)=O)c1 (stereo not drawn), the Potency is reported as “inactive”. In the case of O=C(Cl)c1ccc(F)c(Cl)c1, the Potency is reported as “inactive”. C=CCCCCCCCCCCCCCCCC showed an activity change, negative = inhibition of -0.261% [at 10.5 µM]. With OC1CCCC1 the Potency was “inactive”. With CC1(C)S[C@@H]2[C@H](NC(=O)COc3ccccc3)C(=O)N2[C@H]1C(=O)O the Potency was “inactive”.
